# Only some compounds are listed: those with a hit (about 4.2% of all), similar ones and a draw of the others.
# NALP1 yeast inh = inhibitors of NALP1 inflammasome in yeast. S. cerevisiae NALP1/ASC/caspase-1 growth, X-gal OD620, 72 h. inhibition, % at 10 µM. AID 2071. hit rate 0.61% among 280,000; in the data active = inhibition mostly above about 24%, no sharp cut-off; inactive = mostly below about 32%
# tim10-1 inh = growth inhibitors of tim10-1 mutant yeast. hit rate 2.2% among 330,000. inhibition, % at 20 µM. S. cerevisiae tim10-1 ts strain growth, BacTiter-Glo, 24 h;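 active = inhibition of at least 40%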;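 also: mutant grown at 25 °C; 0% = DMSO wells with yeast and 100% = wells holding no yeast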
# TIM10 inh = growth inhibitors of TIM10 yeast strain; hit rate 1.4% among 330,000; AID 463195; inhibition, % at 10 µM; S. cerevisiae TIM10 strain growth, BacTiter-Glo luminescence, 24 h;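 active = inhibition of 40% or more at the single tested concentration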;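 also: wild-type TIM10 isogenic control strain grown at permissive 25 °C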
# tim23-1 inh = growth inhibitors of tim23-1 mutant yeast | S. cerevisiae tim23-1 growth, BacTiter-Glo luminescence, 24 h | inhibition, % at 20 µM | hit rate 1.3% among 330,000;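 active = growth inhibition of the mutant yeast at or above 50%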;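 also: temperature-sensitive mutant grown at 25 °C; plate controls were DMSO-treated mutant yeast for no effect and medium wells lacking yeast for full effect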
# NLRP3 yeast inh = inhibitors of NALP3 inflammasome in yeast; Yeast reconstituted NLRP3/ASC/caspase-1, beta-gal luminescence, 24 h; inhibition, % at 10 µM; hit rate 0.39% among 330,000;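 active = inhibition of 50% or more; inactive = inhibition below 50%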;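 also: plate controls were induced DMSO wells for no effect and uninduced yeast grown without galactose for full effect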
# V-ATPase pHluor = yeast V-ATPase proton transport regulation by pHLuorin. S. cerevisiae, pHLuorin cytosolic pH fluorescence. response, % at 10 µM. hit rate 0.37% among 350,000. AID 504577; in the data active = response mostly above about 7.3%, no sharp cut-off; inactive = mostly below about 5.4%; also: actives read high
# tim10-1 confirm = tim10-1 yeast growth inhibition, confirmed | S. cerevisiae tim10-1 ts strain growth, BacTiter-Glo, 24 h | hit rate 56% among 7,400 | inhibition, % at 20 µM | shares compounds with tim10-1 inh;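 active = inhibition of yeast growth at or above a set limit in either of two repeat tests at 20 µM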;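 also: tim10-1 mutant grown at permissive 25 °C to find synthetic lethal compounds; 0% = DMSO yeast wells and 100% = medium wells without yeast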
# TIM10 conf = confirmation of TIM10 yeast growth inhibitors. shares compounds with TIM10 inh. S. cerevisiae tim10 strain growth, BacTiter-Glo luminescence, 24 h. inhibition, % at 10 µM. hit rate 63% among 4,600. AID 463215;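 active = inhibition of yeast growth at or above a set limit in either of two replicates at 10 µM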;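 also: this counterscreen used the strain with wild-type TIM10; 0% = yeast with DMSO and 100% = medium wells lacking yeast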
# tim23-1 conf = tim23-1 yeast growth inhibition, confirmed. shares compounds with tim23-1 inh. S. cerevisiae tim23-1 growth, BacTiter-Glo luminescence, 24 h. inhibition, % at 20 µM. hit rate 83% among 4,400. AID 463218;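 active = inhibition above about 39% in either of two replicate wells at 20 µM, limit read from the data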;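 also: temperature-sensitive tim23-1 mutant grown at 25 °C; 0% = DMSO wells with yeast and 100% = medium wells without yeast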
# Starred values were filed as active, the others as inactive; / = no result given.
SMILES,NALP1 yeast inh,tim10-1 inh,TIM10 inh,tim23-1 inh,NLRP3 yeast inh,V-ATPase pHluor,TIM10 conf,tim23-1 conf,others
c1cncc(CNC2=NCCCCC2)c1,/,5,-1,4,17,1,/,/,
Cc1nc2ccccc2c(=O)n1/N=C/c1cc(Br)cc(Br)c1O,/,39,73*,83*,12,-5,25,89*,
O=C(N/N=C/c1c(O)n(C2CCCCC2)c(=S)[nH]c1=O)c1ccccc1O,-1,53*,-3,24,26,1,/,/,tim10-1 confirm=4
CC(=O)N1CCN(CCN=Cc2c(O)n(-c3ccc(C)cc3)c(=S)[nH]c2=O)CC1,14,0,12,-3,42,0,/,/,
Cc1ccc(-c2nn(Cc3ccccc3)cc2C=O)cc1C,/,31,52*,53*,23,2,55*,58*,
O=c1c2ccccc2nc(/C=C/c2ccccc2)n1-c1ccccc1O,16,25,18,51*,16,-1,/,44*,
CCC(C)C1NC(=O)C2CCCN2C(=O)C(CC(C)C)OC(=O)CCNC(=O)C(C)N(C)C(=O)C(C(C)C)N(C)C1=O (centres undefined),/,/,/,/,/,-1,/,/,
O=C(NC1CC1)C1CSC(c2cccnc2)=N1 (centres undefined),2,-5,-17,2,-6,1,/,/,
Cc1ccc(-c2cc(-c3ccccc3)cc(-c3ccccc3)[n+]2-c2ccccc2)cc1,/,24,41*,21,30,0,35*,/,
CC(C)(C)N(NC(=O)c1ccccc1)C(=O)c1ccccc1,21,-3,40*,-10,4,-5,-3,/,
CCCCn1c(O)c(C(C)=NCCN2CCOCC2)c(=O)[nH]c1=O,11,5,3,-2,15,-1,/,/,
Cc1ccc(-c2cc(-c3ccc(C)cc3)[n+](-c3ccc(C(=O)[O-])cc3)c(-c3ccc(C)cc3)c2)cc1,/,12,-4,-1,12,2,/,/,
COCCCn1c(N)c(C(=O)Nc2ccccc2)c2nc3ccccc3nc21,33,48*,17,40,7,1,/,/,tim10-1 confirm=27
COc1cc(C=C2C(=O)NC(=O)NC2=O)ccc1O,-11,4,94*,0,0,0,-4,/,
O=S(=O)(NC1CCCC1)OCC(Cl)(Cl)Cl,6,7,9,29,0,-1,/,/,
O=C(CSC1c2ccccc2-c2ccccc21)N/N=C/c1ccccc1O,0,29,47*,52*,24,-4,58*,58*,
C[C@]12CC[C@@H](O)CC1=CCC1C2CC[C@]2(C)C(=O)[C@H](F)CC12 (some centres undefined),/,11,-16,17,50,-3,/,/,
COC(=O)C[C@]1(C(=O)OC)CN(C#N)N(c2ccc(Cl)cc2)C12c1ccccc1-c1ccccc12,-2,46*,32,25,26,-6,/,/,tim10-1 confirm=21
O=[N+]([O-])c1ccc(Cl)c(Cl)c1Cl,/,-20,0,-9,2,-5,/,/,
COc1cc(/C=N/NP(=S)(c2ccccc2)c2ccccc2)ccc1O,-24,16,6,19,2,1,/,/,
CC(=O)O[C@H]1CC[C@@]2(C)C(=CC(=O)C3C2CC[C@@]2(C)C3C[C@H](OC(C)=O)[C@@H]2OC(C)=O)C1 (some centres undefined),/,8,4,5,15,-3,/,/,
Cc1ccccc1C(=O)N1CC1C (centres undefined),/,/,/,/,/,0,/,/,
CC1CCCC(C)N1/N=C/c1c[nH]c2ccc(Br)cc12 (centres undefined),65*,34,42*,11,5,1,-38,/,
O=C1NC(=S)NC(=O)C1=Cc1c(Cl)cccc1Cl,/,/,/,/,/,1,/,/,
Cn1cccc1/C=C1/C(=O)NC(=S)N(Cc2ccc(F)cc2)C1=O,/,-10,84*,-5,19,1,86*,/,
SMILES,NALP1 yeast inh,tim10-1 inh,TIM10 inh,tim23-1 inh,NLRP3 yeast inh,V-ATPase pHluor,TIM10 conf,tim23-1 conf,others
CCCCn1c(O)c(C(CC)=NCCN2CCCCC2)c(=O)[nH]c1=O,2,13,8,0,12,-1,/,/,
CCC(C)NC(=O)c1c(N)n(CCCOC)c2nc3ccccc3nc12 (centres undefined),-8,39,25,53*,11,-2,/,48*,
O=C(OCC(=O)c1ccc([N+](=O)[O-])cc1)/C(=C/c1ccc(Cl)cc1)NC(=O)c1ccccc1,16,35,45*,31,2,1,23,/,
CN1C(=O)NC(=O)/C(=C/c2ccc([N+](=O)[O-])s2)C1=O,/,74*,90*,71*,11,130*,44*,80*,tim10-1 confirm=67*
COP(=O)(OC)/C(C=O)=N/Nc1ccc([N+](=O)[O-])cc1,-22,9,10,52*,16,2,/,50*,
CCCCn1c(O)c(C=NC2CC3CCC2(C)C3(C)C)c(=O)[nH]c1=O (centres undefined),35,55*,38,25,4,3,/,/,tim10-1 confirm=40*
CCN(CCNc1ccc([N+](=O)[O-])c2cccnc12)S(=O)(=O)c1ccccc1,16,1,3,-8,1,0,/,/,
O=C(COC(=O)Cc1ccccc1)NNC(=O)c1ccc([N+](=O)[O-])cc1,/,-3,3,5,7,-2,/,/,
CN1CCN(Cc2c(F)cccc2Cl)CC1,10,-14,4,-7,-12,-5,/,/,
CCN(CC)CCCOC(=O)C(OC(C)C)(c1ccccc1)c1ccccc1,10,42*,8,12,16,-1,/,/,tim10-1 confirm=12
CCC1(CC)C(=O)NC(=O)N(CCc2ccccn2)C1=O,/,/,/,/,/,1,/,/,
CCOc1ccc(CC2(CCc3ccncc3)C(=O)NC(=O)NC2=O)cc1,-13,0,2,11,9,-2,/,/,
Cc1ccc(-c2nn(Cc3ccccc3)cc2C=O)cc1,/,18,27,57*,29,-2,/,55*,
Cn1c(O)c(C=NC2CC3CCC2(C)C3(C)C)c(=O)[nH]c1=O (centres undefined),-19,26,11,31,6,-1,/,/,
N#CC(C#N)=Cc1ccc(N2CCCC2)cc1,7,41*,-2,10,42,0,/,/,tim10-1 confirm=17
Cc1ccc(OP(=O)(O)Oc2ccc(C)cc2)cc1,/,0,-11,0,-5,-5,/,/,
Nc1c(C(=O)OCc2ccccc2)c2nc3ccccc3nc2n1Cc1cccs1,5,45*,2,22,15,0,/,/,tim10-1 confirm=20
CCOP(=O)(OCC)/C(C#N)=C/c1ccc(Br)cc1,18,45*,51*,69*,19,-5,52*,56*,tim10-1 confirm=39*
NC1=C([N+](=O)[O-])C(c2ccc3c(c2)OCO3)c2c(c3ccccc3oc2=O)O1 (centres undefined),/,5,1,16,-4,/,/,/,
